Bioassay records: PubChem BioAssay, several laboratories
Compounds with a hit are over-represented: about 0.51% of the library has one in this group of screens.
Tat transport: E. coli Tat export inhibitors, primary screen, MC4100, TorA-mCherry reporter, fluorescence, single point; 340,000 tested, 0.036% active; inhibition, % at 10 µM;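 active = mean replicate inhibition at least 50% and at least half of replicates individually reaching 50%; inconclusive = only one of the two criteria met; inactive = neither criterion met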;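 also: exported cargo escapes ClpAP degradation while cytoplasmic cargo is degraded and loses fluorescence; 0% = median of neutral control wells and 100% = median of NaSCN control wells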
E coli growth-1: E. coli growth inhibition, primary screen, OD600; Escherichia coli growth, 23 h; stronger effect = lower value; OD600 absorbance (concentration not given with the values); 330,000 tested, 0.21% active;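 active = OD600 absorbance below the run mean of sample wells minus 3.6 SD, in any replicate, cut at about 0.56 in these data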
E coli growth-2: E. coli V3065 growth inhibition, primary screen, counter-screen for AddAB inhibitor project, absorbance, OD600; inhibition, % at 11.9 µM; 330,000 tested, 0.27% active; AID 449728, 2010; 18 h;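 active = inhibition above the campaign's mean inhibition across all tested compounds plus 3 SD, cut at about 9.9% in these data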;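 also: uninfected addAB+ strain grown without phage in ampicillin broth; 0% = DMSO wells and 100% = ciprofloxacin 0.95 µg/ml wells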
phage Ecoli inh: growth loss of phage-infected E. coli, primary screen, RecBCD inhibitor project, absorbance, with phage, HTS | inhibition, % at 11.9 µM | AID 651602, 2012 | 360,000 tested, 0.26% active; in the data active = inhibition above about 11%
AddAB inh: growth inhibition of E. coli expressing H. pylori AddAB, primary screen, AddAB inhibitor project, absorbance | inhibition, % at 11.9 µM | 330,000 tested, 0.29% active; in the data active = inhibition above about 12%;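 also: 0% = vehicle wells of infected cells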
AddAB conf: growth loss of phage-infected E. coli expressing H. pylori AddAB, confirmation, AddAB inhibitor project, absorbance, E. coli V3065, T4 phage, triplicate. shares compounds with AddAB inh. OD; T4 phage with gene 2 nonsense mutations. inhibition, % at 11.9 µM. 880 tested, 64% active. AID 488942, 2010;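 active = mean inhibition above a set limit taken from the earlier primary screen, cut at about 13% in these data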;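 also: higher means less bacterial growth since AddAB block lets phage replicate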
RecBCD counter: growth loss of RecBCD+ E. coli with mutant T4 phage, counter-screen for AddAB inhibitor project, absorbance, V66 E. coli. OD growth. 880 tested, 73% active. AID 488955, 2010. inhibition, % at 11.9 µM. shares compounds with AddAB inh;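 active = mean inhibition above the mean of solvent-only control wells plus 3 SD, cut at about 4% in these data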;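 also: optical density read after an 18 h incubation at 37 °C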
bact viab count: bacterial viability inhibition counter-screen, confirmation, counter-screen for AddAB inhibitor project, absorbance. shares compounds with AddAB inh. absorbance (AddAB counterscreen). inhibition, % at 11.9 µM. 880 tested, 35% active; in the data active = inhibition above about 25%
The depositor's hits bear a star; ? = inconclusive; / = no result shown.

SMILES | Tat transport | E coli growth-1 | E coli growth-2 | phage Ecoli inh | AddAB inh | AddAB conf | RecBCD counter | bact viab count
COc1ccc(NC(=O)Nc2cccc3ccccc23)c(OC)c1 | -17 | 0.71 | 0 | 1 | 1 | / | / | /
Cc1cc(N/N=C/c2ccc(O)cc2O)nc(-c2ccccc2O)n1 | 1 | / | 4 | / | 14* | 17* | 7.1* | 9
COc1cc2cccc(OC)c(=O)c2c(O)c1OC | -1 | 0.74 | -1 | 6 | 0 | / | / | /
CN1CCN(Cc2cc(COCc3ccccc3)c3cccnc3c2O)CC1 | 13 | / | 0 | 7 | 8 | / | / | /
COc1ccccc1NCC(=O)NN=Cc1c(O)ccc2ccccc12 | / | 0.66 | / | / | / | / | / | /
O=C(NCCc1ccc(Cl)cc1)C1CCN(S(=O)(=O)c2cccc3nonc23)CC1 | -1 | 0.76 | -2 | -1 | 5 | / | / | /
CCC(c1nnnn1CS(=O)(=O)c1ccc(C)cc1)N1CCN(c2nc3ccccc3s2)CC1 (centres undefined) | 6 | 0.74 | 32* | 2 | 44* | -2 | -1 | -2
O=Cc1c(-c2ccc(F)cc2)nc2ccccn12 | 1 | 0.7 | 97* | 1 | 98* | 0 | 1 | -2
N/C(=N/OC(=O)c1ccc(Cl)cc1)c1ncc([N+](=O)[O-])s1 | -10 | / | 6 | 6 | 19* | 43* | 1 | 1
N/C(=N/OC(=O)c1ccccc1Cl)c1ncc([N+](=O)[O-])s1 | -11 | / | 10* | 3 | 14* | 37* | 3 | 9
Cn1c(OCc2cccnc2)nc2c1c(=O)n(Cc1ccc(Br)cc1)c(=O)n2C | -2 | 0.69 | 84* | 2 | 23* | 0 | 1 | 1
O=C(Nc1cccc2ccccc12)c1ccc([N+](=O)[O-])o1 | -13 | 0.62 | 8 | 3 | 5 | / | / | /
O=C(N/N=C\c1ccc2c(c1)OCO2)c1ccc(Cn2cc(Br)c([N+](=O)[O-])n2)o1 | -5 | / | 20* | 2 | 23* | 6 | 0 | 2
COc1ccc(C(NC(C)=O)c2ccc3cccnc3c2O)c(OC)c1 (centres undefined) | 16 | 0.74 | 3 | / | 12* | 7 | 6.8* | 2
O=C(CNc1cccc2ccccc12)N/N=C/c1ccc([N+](=O)[O-])o1 | -21 | / | 3 | 3 | 14* | 35* | 3 | 6
O=Nc1ccc(O)c2ncccc12 | 5 | 0.4* | 12* | 2 | 12* | 98* | 3 | 17
CCn1cc(C(=O)OCC(=O)c2cc(C)n(-c3ccccc3)c2C)c(=O)c2ccc(C)nc21 | 0 | 0.64 | 0 | 0 | 0 | / | / | /
O=C(CC1CC=CCC(Cc2ccc(F)cc2)C(=O)OCC2CCCN2C1=O)NCCO (centres undefined) | / | 0.71 | / | / | / | / | / | /
Cc1cc(C)c2c(NC(=O)CCl)nn(C)c2n1 | 0 | 0.71 | 65* | 0 | 93* | 2 | 0 | 0
O=C(N/N=C\c1cccc(F)c1)c1ccc(Cn2cc(Br)c([N+](=O)[O-])n2)o1 | -6 | / | 19* | 6 | 27* | 54* | 7.7* | 41*
C=CCn1c(=O)c(C(=O)NCCNCC)c(O)c2ccccc21 | -11 | 0.66 | -3 | 4 | -1 | / | / | /
C=CCc1cccc(C=Nc2ncccc2O)c1O | / | 0.69 | / | / | / | / | / | /
O=C1c2ccccc2C(=O)c2c(Nc3ccc(CCO)cc3)ccc(O)c21 | -4 | / | -5 | -1 | -2 | / | / | /
O=C(Nc1nc(-c2cccs2)c(C(=O)C(F)(F)F)s1)c1ccco1 | 1 | 0.67 | 96* | 6 | 99* | -3 | 0 | -1
CCN1CCN(C(=O)C2CCN(c3nnc(-n4c(C)ccc4C)s3)CC2)CC1 | 8 | 0.73 | 2 | 1 | 131* | 5 | 1 | -1
SMILES | Tat transport | E coli growth-1 | E coli growth-2 | phage Ecoli inh | AddAB inh | AddAB conf | RecBCD counter | bact viab count
CCC(C)Sc1ccc(C2N[C@@](CC(C)C)(C(=O)OC)C3C(=O)N(C)C(=O)C23)cc1 (some centres undefined) | / | 0.71 | / | / | / | / | / | /
O=[N+]([O-])c1ccc(/C=N\NS(=O)(=O)c2ccc(F)cc2)o1 | -9 | / | 20* | 11 | 93* | 99* | 8.0* | 54*
CCN1C(=O)C2C(C)C3=C4C(CC(C(=O)OC)=CC(C(=O)OC)C4C(CC)(CC)C3=O)C2C1=O (centres undefined) | / | 0.72 | / | / | / | / | / | /
CCCc1c(C)nc2ccc(OC)cc2c1SCCC(=O)O | -5 | 0.68 | -1 | 0 | 15* | 2 | 0 | -2
CCn1cc(C(=O)NCCc2ccccc2)c(=O)c2cc(F)c(N3CCN(C)CC3)cc21 | 7 | 0.6 | 13* | 2 | 21* | 71* | 0 | 22
CC(C)COc1ccc(S(=O)(=O)n2cc(F)c(=O)[nH]c2=O)cc1 | -4 | 0.67 | 7 | 7 | 13* | 4 | 2 | 4
CCn1cc(C(=O)NN)c(=O)c2cc(F)c(N3CCCCC3)cc21 | -7 | 0.68 | / | -1 | / | / | / | /
Cc1ccc(-c2nn(-c3ccccc3)cc2CO)cc1 | 12 | 0.66 | 1 | 1 | 0 | / | / | /
CC(=NNC(=O)c1cccc(S(=O)(=O)N2CCOCC2)c1)c1ccc(OC(F)F)cc1 | / | 0.69 | / | / | / | / | / | /
O=[N+]([O-])c1ccc(/C=N/n2cnc3ccccc32)s1 | -25 | / | 9 | 7 | 15* | 98* | 5.9* | 20
Cc1ccc(NCC(=O)N/N=C\c2ccc([N+](=O)[O-])o2)cc1 | -6 | / | 4 | 7 | 8 | / | / | /
CCCc1cc(C(=O)Nc2ccccc2SC)no1 | -6 | 0.76 | 91* | 3 | 98* | 0 | 0 | -3
CCn1cc(C(=O)OCC(=O)N(C)Cc2ccccc2)c(=O)c2ccc(C)nc21 | -1 | / | 95* | 2 | 98* | -3 | -1 | -1
CC(=O)OCC1=C(C(=O)O)N2C(=O)C(NC(=O)COc3ccc(F)cc3)C2SC1 (centres undefined) | 3 | 0.69 | / | 3 | / | / | / | /
O=C(Nc1ccccn1)c1ccc([N+](=O)[O-])o1 | -11 | 0.53 | 72* | / | 98* | 57* | 17* | 62*
Nc1nn2c(-c3ccccc3)cc(=O)[nH]c2c1N=Nc1ccc(O)cc1 | -1 | 0.73 | 10* | 6 | 19* | 27* | 0 | 6
Cc1nn(-c2ccccc2)c(Cl)c1C=C(CC(=O)O)c1nc2ccccc2s1 | / | 0.67 | / | / | / | / | / | /
Cc1ccc(CN2CCN(N=Cc3ccc(C(=O)O)cc3)CC2)c(C)c1 | / | 0.64 | / | / | / | / | / | /
